# Results published in the supplement of paper PMC12067093, “Discovery and optimisation of a covalent ligand for TRIM25 and its application to targeted protein ubiquitination” (Chemical Science, 2025).
# The full data set covers some 21,000 targets. This sample favours those with the largest changes.
# Compound: CC1Cc2ccccc2N1C(=O)C1CCCN(C1)C(=O)CCl (mixture of isomers) [TRIM25 ligand 11 (diastereomer mixture)]
# Test: probe-labelled cysteine peptide fold change vs DMSO (competition) (log2 fold change); higher = less target engagement (more negative = stronger competition)
# Settings: THP-1, incubation time: 4 h
# 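Note: competitive chemoproteomic profiling in live THP-1 cells with an iodoacetamide desthiobiotin (IA-DTB) probe, comparing probe-labelled peptide intensities in compound-treated cells against DMSO-treated controls.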
# Chain of UniProt P51531 (P51531 whole entry, looked up): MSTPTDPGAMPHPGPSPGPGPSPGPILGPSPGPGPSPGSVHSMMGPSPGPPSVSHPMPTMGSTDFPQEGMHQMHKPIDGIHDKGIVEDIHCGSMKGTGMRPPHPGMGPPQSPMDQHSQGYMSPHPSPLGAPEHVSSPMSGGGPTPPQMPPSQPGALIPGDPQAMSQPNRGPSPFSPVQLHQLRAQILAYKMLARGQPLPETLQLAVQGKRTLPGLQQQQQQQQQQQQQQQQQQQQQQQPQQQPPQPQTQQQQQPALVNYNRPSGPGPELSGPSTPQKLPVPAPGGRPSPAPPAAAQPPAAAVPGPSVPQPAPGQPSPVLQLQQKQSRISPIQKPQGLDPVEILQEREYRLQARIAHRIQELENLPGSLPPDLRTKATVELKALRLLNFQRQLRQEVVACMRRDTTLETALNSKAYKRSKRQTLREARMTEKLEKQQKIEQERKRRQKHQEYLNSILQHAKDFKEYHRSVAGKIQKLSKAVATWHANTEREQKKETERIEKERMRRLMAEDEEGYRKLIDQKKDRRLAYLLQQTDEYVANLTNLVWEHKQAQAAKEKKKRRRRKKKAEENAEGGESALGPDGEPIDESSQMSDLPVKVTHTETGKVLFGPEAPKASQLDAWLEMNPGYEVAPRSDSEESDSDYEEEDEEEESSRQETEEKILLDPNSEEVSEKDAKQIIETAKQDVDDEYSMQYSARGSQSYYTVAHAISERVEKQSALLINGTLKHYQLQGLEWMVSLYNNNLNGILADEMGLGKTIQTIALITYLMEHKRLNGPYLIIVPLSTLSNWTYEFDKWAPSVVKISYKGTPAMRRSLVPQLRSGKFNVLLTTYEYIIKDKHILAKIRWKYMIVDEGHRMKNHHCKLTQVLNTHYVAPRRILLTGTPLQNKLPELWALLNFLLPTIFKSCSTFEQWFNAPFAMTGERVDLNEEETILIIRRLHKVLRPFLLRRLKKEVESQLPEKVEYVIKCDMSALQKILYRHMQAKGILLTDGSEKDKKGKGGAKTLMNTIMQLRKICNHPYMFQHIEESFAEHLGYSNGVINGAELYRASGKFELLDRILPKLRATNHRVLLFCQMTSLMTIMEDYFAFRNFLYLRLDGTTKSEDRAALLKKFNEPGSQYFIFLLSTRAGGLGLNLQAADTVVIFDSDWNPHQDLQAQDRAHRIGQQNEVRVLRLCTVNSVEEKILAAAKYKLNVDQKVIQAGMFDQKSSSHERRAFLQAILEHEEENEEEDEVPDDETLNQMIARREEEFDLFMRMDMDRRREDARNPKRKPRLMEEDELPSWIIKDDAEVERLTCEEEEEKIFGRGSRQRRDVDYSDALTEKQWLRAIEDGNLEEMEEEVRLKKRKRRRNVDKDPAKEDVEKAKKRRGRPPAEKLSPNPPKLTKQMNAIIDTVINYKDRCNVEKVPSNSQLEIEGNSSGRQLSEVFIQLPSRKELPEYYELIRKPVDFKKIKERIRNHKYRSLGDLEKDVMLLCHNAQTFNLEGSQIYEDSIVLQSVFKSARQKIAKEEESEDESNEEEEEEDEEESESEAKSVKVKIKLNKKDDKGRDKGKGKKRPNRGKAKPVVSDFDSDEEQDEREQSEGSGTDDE
# Chain of UniProt Q86TU7 (Q86TU7 whole entry): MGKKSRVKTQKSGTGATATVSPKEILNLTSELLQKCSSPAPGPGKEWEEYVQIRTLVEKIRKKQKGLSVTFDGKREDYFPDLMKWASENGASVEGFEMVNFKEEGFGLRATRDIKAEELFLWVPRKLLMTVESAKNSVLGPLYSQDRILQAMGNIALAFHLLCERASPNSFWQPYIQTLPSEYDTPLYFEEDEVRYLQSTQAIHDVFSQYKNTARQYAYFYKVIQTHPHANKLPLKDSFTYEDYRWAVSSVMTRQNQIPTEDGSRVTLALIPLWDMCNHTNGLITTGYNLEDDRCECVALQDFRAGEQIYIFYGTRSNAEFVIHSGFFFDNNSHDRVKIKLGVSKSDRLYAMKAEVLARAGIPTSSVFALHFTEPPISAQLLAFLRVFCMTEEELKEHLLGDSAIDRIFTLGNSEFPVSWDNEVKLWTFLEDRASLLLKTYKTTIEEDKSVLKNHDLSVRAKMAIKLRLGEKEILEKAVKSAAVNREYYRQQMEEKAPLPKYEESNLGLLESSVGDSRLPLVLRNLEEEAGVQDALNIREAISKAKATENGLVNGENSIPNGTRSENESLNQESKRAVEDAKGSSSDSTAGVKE
# Chain of UniProt Q96B97 (Q96B97 whole entry, looked up): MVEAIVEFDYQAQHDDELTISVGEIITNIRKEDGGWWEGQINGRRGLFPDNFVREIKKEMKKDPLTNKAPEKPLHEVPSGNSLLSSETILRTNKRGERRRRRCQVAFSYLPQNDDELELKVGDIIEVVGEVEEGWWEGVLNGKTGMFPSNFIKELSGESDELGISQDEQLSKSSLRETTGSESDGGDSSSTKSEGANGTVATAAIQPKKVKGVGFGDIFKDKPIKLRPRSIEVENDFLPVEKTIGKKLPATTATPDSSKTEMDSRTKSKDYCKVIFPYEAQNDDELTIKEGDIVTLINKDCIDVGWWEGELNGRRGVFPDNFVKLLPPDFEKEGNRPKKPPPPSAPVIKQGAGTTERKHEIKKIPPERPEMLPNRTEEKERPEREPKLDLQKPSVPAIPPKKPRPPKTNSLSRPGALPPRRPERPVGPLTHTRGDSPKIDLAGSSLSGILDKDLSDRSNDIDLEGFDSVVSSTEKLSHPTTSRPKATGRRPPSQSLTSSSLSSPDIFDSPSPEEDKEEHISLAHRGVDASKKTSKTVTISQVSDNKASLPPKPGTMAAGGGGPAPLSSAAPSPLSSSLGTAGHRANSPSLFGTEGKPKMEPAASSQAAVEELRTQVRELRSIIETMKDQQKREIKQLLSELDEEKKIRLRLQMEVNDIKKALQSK
# Chain of UniProt Q7Z7L1 (Q7Z7L1 whole entry, looked up): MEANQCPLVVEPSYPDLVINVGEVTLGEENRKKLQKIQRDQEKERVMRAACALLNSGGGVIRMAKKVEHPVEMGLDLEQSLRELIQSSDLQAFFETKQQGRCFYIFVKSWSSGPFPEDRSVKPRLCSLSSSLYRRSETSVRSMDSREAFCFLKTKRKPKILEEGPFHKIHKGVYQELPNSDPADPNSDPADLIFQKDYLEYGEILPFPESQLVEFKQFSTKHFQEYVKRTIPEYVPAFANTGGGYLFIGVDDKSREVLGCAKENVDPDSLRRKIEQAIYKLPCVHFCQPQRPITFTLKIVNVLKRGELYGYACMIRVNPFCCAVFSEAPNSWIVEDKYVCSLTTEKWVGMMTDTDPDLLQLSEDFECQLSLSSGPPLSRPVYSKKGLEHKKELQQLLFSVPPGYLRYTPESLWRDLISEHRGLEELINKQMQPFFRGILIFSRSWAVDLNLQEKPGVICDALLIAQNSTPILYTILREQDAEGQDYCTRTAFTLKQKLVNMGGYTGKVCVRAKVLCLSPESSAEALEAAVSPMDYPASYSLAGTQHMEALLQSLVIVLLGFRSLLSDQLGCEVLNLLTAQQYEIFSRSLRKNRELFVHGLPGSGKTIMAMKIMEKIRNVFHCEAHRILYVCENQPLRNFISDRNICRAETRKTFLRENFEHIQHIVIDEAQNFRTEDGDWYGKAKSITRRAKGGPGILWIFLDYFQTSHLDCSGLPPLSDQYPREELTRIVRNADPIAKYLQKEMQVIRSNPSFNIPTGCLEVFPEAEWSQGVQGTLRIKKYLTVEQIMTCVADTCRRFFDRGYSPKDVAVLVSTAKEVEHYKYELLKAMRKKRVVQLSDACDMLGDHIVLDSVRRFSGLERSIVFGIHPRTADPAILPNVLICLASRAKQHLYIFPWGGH
# Chain of UniProt Q15758 (Q15758 whole entry, looked up): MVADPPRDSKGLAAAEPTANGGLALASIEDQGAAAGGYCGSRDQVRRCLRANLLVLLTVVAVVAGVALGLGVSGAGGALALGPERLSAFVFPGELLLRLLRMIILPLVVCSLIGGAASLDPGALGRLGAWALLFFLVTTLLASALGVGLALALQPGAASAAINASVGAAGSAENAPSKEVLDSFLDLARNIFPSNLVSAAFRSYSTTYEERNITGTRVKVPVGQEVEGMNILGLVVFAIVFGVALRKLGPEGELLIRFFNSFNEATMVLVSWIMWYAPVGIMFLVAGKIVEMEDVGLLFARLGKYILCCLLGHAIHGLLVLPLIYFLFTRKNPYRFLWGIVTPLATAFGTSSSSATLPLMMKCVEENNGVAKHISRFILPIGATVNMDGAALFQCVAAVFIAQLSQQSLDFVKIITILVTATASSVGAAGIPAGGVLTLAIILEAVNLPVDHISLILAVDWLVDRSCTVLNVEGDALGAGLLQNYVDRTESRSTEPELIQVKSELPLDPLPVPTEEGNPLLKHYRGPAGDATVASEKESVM
# Chain of UniProt P62316 (P62316 whole entry, looked up): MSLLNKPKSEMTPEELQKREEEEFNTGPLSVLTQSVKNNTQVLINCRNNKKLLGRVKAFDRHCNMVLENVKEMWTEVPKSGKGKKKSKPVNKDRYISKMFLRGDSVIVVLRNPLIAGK
# Chain of UniProt O15270 (O15270 whole entry, looked up): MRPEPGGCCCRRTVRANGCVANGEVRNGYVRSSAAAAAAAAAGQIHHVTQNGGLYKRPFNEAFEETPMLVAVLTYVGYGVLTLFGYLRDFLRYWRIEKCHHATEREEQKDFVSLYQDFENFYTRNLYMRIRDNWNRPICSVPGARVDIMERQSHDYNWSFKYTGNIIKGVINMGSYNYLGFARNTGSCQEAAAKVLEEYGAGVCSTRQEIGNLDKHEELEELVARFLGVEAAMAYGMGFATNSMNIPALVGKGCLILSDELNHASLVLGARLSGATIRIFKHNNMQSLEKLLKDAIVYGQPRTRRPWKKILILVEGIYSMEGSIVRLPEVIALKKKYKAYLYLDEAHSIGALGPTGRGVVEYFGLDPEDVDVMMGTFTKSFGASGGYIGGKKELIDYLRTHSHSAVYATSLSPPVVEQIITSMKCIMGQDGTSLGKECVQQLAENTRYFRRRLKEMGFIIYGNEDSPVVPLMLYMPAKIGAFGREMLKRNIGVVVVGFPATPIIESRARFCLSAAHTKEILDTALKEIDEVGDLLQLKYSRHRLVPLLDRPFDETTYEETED
Target,probe-labelled cysteine peptide fold change (10 µM),probe-labelled cysteine peptide fold change (50 µM)
SETD3_Q86TU7_36_CSSPAPGPGK (UniProt Q86TU7),-0.0972,-0.145
SNRPD2_P62316_63_HCNMVLENVK (UniProt P62316),-0.117,-0.0606
SLFN11_Q7Z7L1_322_VNPFCCAVFSEAPNSWIVEDK (UniProt Q7Z7L1),0.661,0.447
SH3KBP1_Q96B97_301_DCIDVGWWEGELNGRR (UniProt Q96B97),-0.0866,-0.063
SLC1A5_Q15758_467_SCTVLNVEGDALGAGLLQNYVDR (UniProt Q15758),-0.0169,0.588
SON_P18583_1551_EMEHNTVCAAGTSPVGEIGEEK (UniProt P18583),0.0276,-0.264
SMARCA2_P51531_1016_ICNHPYMFQHIEESFAEHLGYSNGVINGAELYR (UniProt P51531),-0.0517,-0.116
RPS6KA3_P51812_436_EDIGVGSYSVCK<|>RPS6KA2_Q15349_429_EDIGVGSYSVCK (UniProt Q15349+P51812),-0.0733,-0.656
SNX27_Q96L92_432+434_TCEGYNEIIFPHCACDSR (UniProt Q96L92),0.835,0.695
SON_P18583_2070_ANAAAMCAK (UniProt P18583),0.0129,-0.103
SPTAN1_Q13813_1622_GACAGSEDAVK (UniProt Q13813),-0.135,-0.00186
SMU1_Q2TAY7_416_NPEHFVVCNR (UniProt Q2TAY7),-0.00322,0.0655
SPTLC2_O15270_99_CHHATER (UniProt O15270),0.261,0.971
